According to PubChem BioAssay AID2314 (National Center for Advancing Translational Sciences (NCATS), 2010):
The whole screen tested about 300,000 compounds, of which about 37,000 (12%) were called active. This is one part of a sample in which actives are shown more often than they occur. A number with no mark means an inactive call. Cut-off read from the data, not from the text of the source: active = max response mostly above about 13% (no sharp cut-off); inactive = mostly below about 14%.

assay: Cycloheximide Counterscreen for Small Molecule Inhibitors of Shiga Toxin; settings: cell reporter, cycloheximide protein synthesis inhibition counterscreen; stronger effect = higher value; note: read at 38.3 µM for the half of the compounds with a filed dose; 0% is about no effect

Row | SMILES | max response
1 | Cc1ccc(-n2c(SCC(=O)N/N=C/C=C/c3ccccc3[N+](=O)[O-])nc3ccccc3c2=O)cc1 | -7.24%
2 | CCOC(=O)c1cc(Sc2ccccc2N)cc(C(=O)OCC)n1 | -2.14%
3 | CCc1ccc(OC(C)C(=O)Nc2ccc(S(=O)(=O)Nc3cc(C)on3)cc2)cc1 (centres undefined) | -1.86%
4 | COCCn1c(SCC(=O)Nc2cc(OC)ccc2OC)nc2c(c1=O)SC(C)C2 (centres undefined) | -1.66%
5 | CC1CN(C(=O)CN2C(=O)NC(C)(c3ccccc3)C2=O)CC(C)O1 (centres undefined) | -0.354%
6 | CN1CCC(=O)N([C@H](CO)Cc2ccccc2)CC1 | 1.38%
7 | O=C(O)c1ccccc1-c1ccccc1C(=O)Nc1cccc2ccccc12 | -3.02%
8 | Cc1cc2ncn(CCCCOc3ccccc3)c2cc1C | -2.02%
9 | O=C(O)c1ccccc1-c1ccccc1C(=O)NCCc1ccccc1 | 0.507%
10 | CN(C(=O)COc1nnc(-c2cccs2)c(-c2cccs2)n1)c1ccccc1 | 0.449%
11 | C=CCNC(=O)c1ccccc1SCc1c(C)noc1C | -1.93%
12 | Cc1ccc(NC(=O)CCC(=O)c2ccc(Br)cc2)cc1 | -1.06%
13 | CC1Cc2ccccc2N1C(=O)CSc1nnc(C2CC2)n1C (centres undefined) | -2.64%
14 | CCO[C@@H]1OC(C(N)=O)=C[C@H](c2ccc(Br)cc2)[C@H]1CCCO | -0.863%
15 | O=C(c1cc2ccccc2o1)N1CCN(Cc2ccccc2)CC1 | 20.5% (active)
16 | COc1ccc(C(=O)N2CCCN(C)CC2)c(OC)c1 | -2.16%
17 | O=C(CSC1=NCCS1)Nc1nc(-c2ccccc2)cs1 | 35.3% (active)
18 | S=C(c1ccc(-c2ccccc2)o1)N1CCCCC1 | 38.1% (active)
19 | Cc1ccc(S(=O)(=O)CC(=O)Nc2nnc(C)s2)cc1 | -6.45%
20 | Cn1nc(-c2ccc(Cl)cc2)c2cc(C(=O)NCc3ccco3)sc21 | -3.6%
21 | CN(C)CCOC1c2ccccc2-c2ccccc21 | 0.251%
22 | CCOc1ccc(-n2c(SCC(=O)Nc3cc(C(=O)O)ccc3Cl)nc3ccccc3c2=O)cc1 | -4.94%
23 | CCn1c(SCC(=O)Nc2ccc3c(c2)OCCO3)nc2c(c1=O)SC(C)C2 (centres undefined) | -2.67%
24 | O=[N+]([O-])c1ccccc1N/N=C1\CCc2ccccc21 | 22.3% (active)

Row | SMILES | max response
25 | CCOC(=O)C1CCN(C(=O)C2CCCN(S(=O)(=O)c3ccc(OC)c(Cl)c3)C2)CC1 (centres undefined) | -4.35%
26 | CCN(CC)S(=O)(=O)c1ccc(N(C)CCc2ccc(OC)c(OC)c2)nc1 | -1.93%
27 | Cc1nc2cc(C(F)(F)F)ccc2n1CCNc1nc(-c2cc(Cl)c(N)c(Cl)c2)cs1 | -1.25%
28 | O=C(c1cnc(Cl)c(Cl)c1)N1CCN(S(=O)(=O)c2ccc(F)cc2)CC1 | -7.24%
29 | C=CCN(c1ccc(Cl)cc1)S(=O)(=O)c1cccc(C(=O)OCC(=O)N(C)C)c1 | -6.49%
30 | O=[N+]([O-])c1cc(Br)c(O)c(/C=N/Nc2nc3ccccc3s2)c1 | 26%
31 | CCN(CC)C(=O)CSc1nnc(-c2cccc(OC)c2)o1 | 41% (active)
32 | CCOC(=O)CN(C(=O)COc1nc(C)cc(C)c1C#N)c1ccc(Cl)cc1 | 1.33%
33 | COc1ccc(C)cc1NC(=O)CSc1ccc(Cl)cc1 | 2.38%
34 | CC(C)c1ccc(/C=C2\NC(=O)NC2=O)cc1 | 18.8% (active)
35 | CCOc1ccccc1-c1nc(CN2CCC(C(=O)N3CCOCC3)CC2)c(C)o1 | 5.66%
36 | Cc1cc(C)nc(NS(=O)(=O)c2ccc(N3C(=O)C4CCCCC4C3=O)cc2)n1 (centres undefined) | 1.2%
37 | CC(=O)Nc1ccc(/C=C/C(=O)c2ccccc2)cc1 | 30.5% (active)
38 | COC(=O)C1CCN(C(=O)c2ccc3oc(Cc4ccc(Cl)cc4)nc3c2)CC1 | -2.56%
39 | O=C(Cc1ccc2c(c1)CCCC2)Nc1ccccc1Cl | 15.4% (active)
40 | CSc1nc2ccc(NC(=O)c3c(F)cccc3F)cc2s1 | 48.4% (active)
41 | CCC/C(=N\O)c1c[nH]c2ccccc12 | 13.5%
42 | O=C(Nc1ccc(Cl)cc1)/C(=C1\CCCN1)[N+](=O)[O-] | 5.78%
43 | CCOc1ccccc1NC(=O)Cn1ncc2ccc([N+](=O)[O-])cc21 | 8.74%
44 | CCC1(CC)C(=O)C2=C3C1[C@H](C(=O)OC)C=C(C(=O)OC)C[C@H]3[C@H]1C(=O)N(Cc3ccccc3)C(=O)[C@H]1[C@H]2C (some centres undefined) | -3.02%
45 | COc1ccc(S(=O)(=O)Nc2ccccc2C(=O)N2CCCC2)cc1C | -0.906%
46 | COc1ccc2oc(N)c(C=O)c(=O)c2c1 | 11.3%
47 | COc1cc(/C=C2\SC(=O)NC2=O)ccc1OCc1ccc(Cl)nc1 | -3.18%
48 | COc1cc2c(cc1OC)/C(=C/C(=O)c1ccc(NC(C)=O)cc1)NCC2 | -5.05%

Row | SMILES | max response
49 | O=C(NC(=S)Nc1ccccc1C(=O)O)c1ccc(-c2ccc(Br)cc2)o1 | 45.5% (active)
50 | COC(=O)CNC(=O)c1cc(-c2ccncc2)nc2ccccc12 | 7.25%
51 | Cc1ccc(S(=O)(=O)Nc2nc(C)cc(N/N=C/c3ccc(O)cc3)n2)cc1 | -2.44%
52 | Cc1ccccc1N1CC(C(=O)Nc2nnc(SCCC3OCCO3)s2)CC1=O (centres undefined) | 0.819%
53 | COc1cc(C(=O)NCc2cc3cc(Cl)ccc3n2C)cc(OC)c1OC | 9.33%
54 | Cc1cc(C(F)(F)F)nc(SCC(=O)Nc2nccs2)n1 | -1.23%
55 | O=C(c1cc(COc2ccc(F)cc2F)on1)N1CCOCC1 | 47% (active)
56 | CCOc1ccccc1NC(=O)NC1CCCCCCC1 | 10.6%
57 | CCc1nc2sc(C(=O)O)c(N)c2c2c1CCCC2 | -1.77%
58 | COc1ccc(CC(=O)NCC(=O)N/N=C/c2cc(Br)ccc2OC)cc1 | -1.85%
59 | CCOCCCNC(=S)Nc1ccc2nc(N3CCN(CC)CC3)cc(C)c2c1 | -1.07%
60 | CC(C)CN(Cc1c(O)ccc2c(=O)c(-c3ccccc3)coc12)CC(C)C | 8.57%
61 | Cc1nnc(N/N=C/c2cccs2)[nH]c1=O | -2.07%
62 | COc1cnc(SCc2ccc(Cl)c(Cl)c2)nc1Cl | 2.3%
63 | Cc1ccc(C(=O)N2CCCCCC2)cc1Br | 10.4%
64 | CN1CCN(NC(=O)Nc2ccc(Br)cc2)CC1 | 24.2% (active)
65 | COc1ccc2oc(-c3cccc(NC(=O)CSc4ccc(Cl)cc4)c3)nc2c1 | 14.3% (active)
66 | COc1cc(NS(=O)(=O)c2ccccc2)ccc1-n1nc(C)cc1C | -2.43%
67 | COC(=O)c1sccc1N/N=C(\C)c1ccc(F)c(Cl)c1 | 7.97%
68 | CC(C)Cc1nc(Nc2ccc(S(=O)(=O)N3CCCC3)cc2)c2nnn(Cc3ccccc3)c2n1 | -1.7%
69 | CC(OC(=O)c1ccccc1N1C(=O)C2C3CCC(C3)C2C1=O)C(=O)c1ccccc1 (centres undefined) | -0.595%
70 | CC(C)c1ccc(OCC(=O)N2CCN(C)CC2)c(Br)c1 | 11.3% (active)
71 | COc1ccc(C(=O)OCC(=O)Nc2cccc(C(C)=O)c2)cc1OC | 9.48%
72 | Cc1cc(N2CCN(c3ccc(F)cc3)CC2)n2ncnc2n1 | 1.63%

Row | SMILES | max response
73 | Cc1cc(S(=O)(=O)c2cc3ccc(O)c(C)c3oc2=O)ccc1F | -4.92%
74 | Cc1cc(N)n2nc(-c3ccc(C(C)(C)C)cc3)cc2n1 | 46.8% (active)
75 | CCn1c2ccccc2c2cc(NC(=O)COC(=O)c3ccccc3Br)ccc21 | 1.49%
76 | COc1ccc(/C=N/OCc2ccccc2C#N)c(OC)c1 | 38% (active)
77 | Cc1c(CNCCc2ccccc2)c(C(=O)O)c(C)n1-c1ccccc1 | 12.6% (active)
78 | CCN(CC)c1ccc(C(=O)NNC(=O)CCc2nc3ccccc3c(=O)[nH]2)cc1 | 8.34%
79 | CCOc1ccc(/C(O)=C2\C(=O)C(=O)N(c3ccc(OC)cc3)C2c2ccccc2[N+](=O)[O-])cc1 (centres undefined) | 45.2% (active)
80 | CCCCn1c(-c2cccc(C)c2)nc2cc3[nH]c(=O)c(C(C)C)nc3cc21 | 8.65%
81 | CC(C)Cn1c(=O)c2ccccc2n2c(CCC(=O)NCc3ccccn3)nnc12 | 15.7%
82 | Cc1nn2c(c1-c1ccccc1)N=C(c1ccco1)CC2c1ccccc1 (centres undefined) | 20.9% (active)
83 | O=C(N/N=C\c1cc2c(cc1Cl)OCO2)c1ccc(Br)s1 | -4.62%
84 | O=C(NCc1ccco1)/C(=C/c1cccc([N+](=O)[O-])c1)NC(=O)c1ccco1 | 1.87%
85 | Cc1ccc2nc(C)cc(N/N=C/c3ccc(F)cc3)c2c1 | -2.09%
86 | O=c1oc2ccccc2c(CNc2ccccc2)c1[N+](=O)[O-] | -2.06%
87 | CCN(CC)c1ccc(/C=N/Nc2nc(C)cc(C)n2)c(O)c1 | 22.2% (active)
88 | COc1ccc2nc(C)cc(Nc3cccc(C(=O)O)c3)c2c1 | -4.02%
89 | O=S(=O)(/N=C(/Nc1ccccn1)c1ccccc1)c1ccc(Cl)cc1 | 15.2% (active)
90 | COCCN(C(=S)Nc1cccc(Cl)c1C)C(C)c1ccco1 (centres undefined) | 5.55%
91 | Cc1cc(N(C)C)nc(Cl)n1 | -9.03%
92 | CCOc1ccc(NC(=O)c2nc(SCC)ncc2Cl)cc1 | -5.84%
93 | C=CCNC(=O)c1sc(SC)cc1-c1ccc(Cl)cc1 | -0.634%
94 | CCCCN(CC(=O)NC(C)(C)C)C(=O)C(=O)Nc1ccc2c(c1)OCCO2 | 5.6%
